Laboratory results published in publication PMC5540273 (PLoS ONE, 2017).

What follows are molecules tested on HPK1. Details: concentration: 1 μM, replicates: in singlicate; n = 1.
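Note: KINOMEscan kinase panel screen.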

SMILES	%Inh
COC(=O)c1cccc(NC(=O)NCCNc2ccnc(Nc3ccc(F)cc3)n2)c1 [GSK1379883]	45%
O=C(Nc1ccccc1)Nc1ccc(Oc2ccc3nccn3n2)cc1	0%
Cl.Cl.c1ccc(-c2cc3ccncc3cc2OC2CCNCC2)cc1 [GSK1122999]	51%
Clc1cc(Nc2ncnc3cc[nH]c23)ccc1OCc1ccccn1	0%
Cn1cc(-c2ccc3c(c2)CCN3C(=O)Cc2cccc(C(F)(F)F)c2)c2c(N)ncnc21 [GSK2606414]	6%
CNc1nccc(-c2c(-c3ccc(F)cc3)ncn2C2CCN(C)CC2)n1 [SB-222903]	0%
N#Cc1ccc(Oc2ccc(Nc3ncnc4cc[nH]c34)cc2Cl)cc1	0%
Cl.c1ccc(Cn2ccc3cc(Nc4ncnc5ccccc45)ccc32)cc1 [GW275568]	31%
Nc1nc(-c2cccnc2)c(-c2ccnc3ccccc23)s1 [GW684083]	28%
O=C(Nc1n[nH]c2nc(-c3ccco3)c(Br)cc12)c1ccc(CN2CCCC2)cc1.O=C(O)[C@H](O)[C@@H](O)C(=O)O [SB-742352]	17%
Fc1cccc(COc2ccc(Nc3ncnc4sc(-c5ccc[nH]5)cc34)cc2Cl)c1 [GW707818]	39%
Clc1cccc(-c2nc(Nc3ccncc3)c3ccccc3n2)c1 [GW873004]	0%
CC(C)(C)OC(=O)NC1CCCN(c2cc(-c3ccc4c(N)n[nH]c4c3)nc(N)n2)C1 (stereo not drawn) [GSK2286096]	26%
COc1ccc(-c2oc3ncnc(N)c3c2-c2ccc(OC)cc2)cc1 [SB-589132]	40%
Nc1nc(-c2ccccn2)c(-c2ccnc3ccccc23)s1 [GW548057]	20%
CCCc1ccc(S(=O)(=O)NC2CCN(c3ccnc(Nc4ccc(OC)cc4)n3)C2)cc1 (stereo not drawn) [GSK1379737]	31%
COC(=O)c1c(-c2ccccc2)c2cc(Cl)ccc2c(=O)n1Cc1ccc(S(C)(=O)=O)cc1	0%
Cl.Fc1ccccc1COc1ccc(Nc2ncnc3ccc(-c4nnc(C(F)(F)F)o4)cc23)cc1Cl [GW424170]	20%

SMILES	%Inh
Oc1ccc2ncnc(Nc3ccc(OCc4ccccc4)cc3)c2c1 [GI262866]	41%
CSc1nn2c(=O)cc(N3CCOCC3)nc2n1Cc1cccc(Cl)c1Cl [GSK2347225]	25%
CCc1nc(-c2cccc(N(C)S(=O)(=O)c3ccccc3)c2)c(-c2ccnc(Nc3ccc(N4CCN(C(C)=O)CC4)nc3)n2)s1 [GSK1645895]	35%
COc1cc2ncnc(Nc3ccc(OCc4ccccc4Br)c(Cl)c3)c2cc1OC.Cl [GI261590]	33%
Cc1ccc(C)c(NC(=O)NCCNc2ccnc(Nc3ccc(F)cc3)n2)c1 [GSK1379878]	28%
CN1CCC(n2cnc(-c3ccc(F)cc3)c2-c2ccnc(NC3CCNCC3)n2)CC1 [SB-229482]	27%
CN1c2ccc(-c3ccc(C(=O)NCCO)cc3)cc2-c2[nH]ncc2S1(=O)=O	22%
O=C(Nc1ccccc1F)NC1CCN(c2ccnc(Nc3ccc(F)cc3)n2)C1 (stereo not drawn) [GSK1379722]	42%
Cn1ccc2ncnc(Nc3ccc(Oc4cccc(Cl)c4)c(Cl)c3)c21	2%
CCC(CC)(CC)n1cnc2c(N)ncnc21 [SKF-97620]	0%
Cl.Cn1ccc(-c2cccc(Nc3ccnc4cc(-c5nccs5)ccc34)c2)n1 [GW525701]	34%
Fc1ccc(Nc2nccc(-c3c(-c4ccc(Cl)cc4)nn4ncccc34)n2)cc1F [GW829058]	16%
COc1ccc(NC(=O)c2ccc(-c3cc(-c4nnc(C)o4)ccc3C)cc2)cc1 [GW595885]	24%
CS(=O)(=O)CCNCc1ccc(-c2ccc3ncnc(Nc4ccc(OCc5ccccc5)c(Cl)c4)c3c2)o1.Cl [GW574783]	22%
CCn1c(-c2ccncc2)nc2cnccc21 [SB-735216]	0%
c1ccc(-c2ccc3c(-c4ccnc(Nc5ccc6c(c5)OCCO6)n4)cnn3n2)cc1 [GW818941]	47%
Cc1cc(N2CCC(NS(=O)(=O)c3ccc(F)cc3)CC2)nc(Nc2cccc(C#N)c2)n1.O=C(O)C(F)(F)F [GSK1653537]	43%
COc1ccc(Nc2nccc(N3CCC(NC(=O)Nc4ccc5c(c4)OCO5)C3)n2)cc1 (stereo not drawn) [GSK1379745]	67%

These molecules were tested on HUNK. Details: concentration: 1 μM, replicates: in singlicate; n = 1.

SMILES	%Inh
COC(=O)c1cccc(NC(=O)NCCNc2ccnc(Nc3ccc(F)cc3)n2)c1 [GSK1379883]	90%
O=C(Nc1ccccc1)Nc1ccc(Oc2ccc3nccn3n2)cc1	9%
Cl.Cl.c1ccc(-c2cc3ccncc3cc2OC2CCNCC2)cc1 [GSK1122999]	27%
Clc1cc(Nc2ncnc3cc[nH]c23)ccc1OCc1ccccn1	13%
Cn1cc(-c2ccc3c(c2)CCN3C(=O)Cc2cccc(C(F)(F)F)c2)c2c(N)ncnc21 [GSK2606414]	0%
CNc1nccc(-c2c(-c3ccc(F)cc3)ncn2C2CCN(C)CC2)n1 [SB-222903]	39%
N#Cc1ccc(Oc2ccc(Nc3ncnc4cc[nH]c34)cc2Cl)cc1	1%
Cl.c1ccc(Cn2ccc3cc(Nc4ncnc5ccccc45)ccc32)cc1 [GW275568]	3%
Nc1nc(-c2cccnc2)c(-c2ccnc3ccccc23)s1 [GW684083]	0%
O=C(Nc1n[nH]c2nc(-c3ccco3)c(Br)cc12)c1ccc(CN2CCCC2)cc1.O=C(O)[C@H](O)[C@@H](O)C(=O)O [SB-742352]	0%
Fc1cccc(COc2ccc(Nc3ncnc4sc(-c5ccc[nH]5)cc34)cc2Cl)c1 [GW707818]	10%
Clc1cccc(-c2nc(Nc3ccncc3)c3ccccc3n2)c1 [GW873004]	53%
CC(C)(C)OC(=O)NC1CCCN(c2cc(-c3ccc4c(N)n[nH]c4c3)nc(N)n2)C1 (stereo not drawn) [GSK2286096]	5%
COc1ccc(-c2oc3ncnc(N)c3c2-c2ccc(OC)cc2)cc1 [SB-589132]	8%
Nc1nc(-c2ccccn2)c(-c2ccnc3ccccc23)s1 [GW548057]	8%
CCCc1ccc(S(=O)(=O)NC2CCN(c3ccnc(Nc4ccc(OC)cc4)n3)C2)cc1 (stereo not drawn) [GSK1379737]	10%
COC(=O)c1c(-c2ccccc2)c2cc(Cl)ccc2c(=O)n1Cc1ccc(S(C)(=O)=O)cc1	0%
Cl.Fc1ccccc1COc1ccc(Nc2ncnc3ccc(-c4nnc(C(F)(F)F)o4)cc23)cc1Cl [GW424170]	3%

SMILES	%Inh
Oc1ccc2ncnc(Nc3ccc(OCc4ccccc4)cc3)c2c1 [GI262866]	8%
CSc1nn2c(=O)cc(N3CCOCC3)nc2n1Cc1cccc(Cl)c1Cl [GSK2347225]	25%
CCc1nc(-c2cccc(N(C)S(=O)(=O)c3ccccc3)c2)c(-c2ccnc(Nc3ccc(N4CCN(C(C)=O)CC4)nc3)n2)s1 [GSK1645895]	0%
COc1cc2ncnc(Nc3ccc(OCc4ccccc4Br)c(Cl)c3)c2cc1OC.Cl [GI261590]	11%
Cc1ccc(C)c(NC(=O)NCCNc2ccnc(Nc3ccc(F)cc3)n2)c1 [GSK1379878]	0%
CN1CCC(n2cnc(-c3ccc(F)cc3)c2-c2ccnc(NC3CCNCC3)n2)CC1 [SB-229482]	0%
CN1c2ccc(-c3ccc(C(=O)NCCO)cc3)cc2-c2[nH]ncc2S1(=O)=O	0%
O=C(Nc1ccccc1F)NC1CCN(c2ccnc(Nc3ccc(F)cc3)n2)C1 (stereo not drawn) [GSK1379722]	24%
Cn1ccc2ncnc(Nc3ccc(Oc4cccc(Cl)c4)c(Cl)c3)c21	0%
CCC(CC)(CC)n1cnc2c(N)ncnc21 [SKF-97620]	34%
Cl.Cn1ccc(-c2cccc(Nc3ccnc4cc(-c5nccs5)ccc34)c2)n1 [GW525701]	22%
Fc1ccc(Nc2nccc(-c3c(-c4ccc(Cl)cc4)nn4ncccc34)n2)cc1F [GW829058]	40%
COc1ccc(NC(=O)c2ccc(-c3cc(-c4nnc(C)o4)ccc3C)cc2)cc1 [GW595885]	3%
CS(=O)(=O)CCNCc1ccc(-c2ccc3ncnc(Nc4ccc(OCc5ccccc5)c(Cl)c4)c3c2)o1.Cl [GW574783]	14%
CCn1c(-c2ccncc2)nc2cnccc21 [SB-735216]	27%
c1ccc(-c2ccc3c(-c4ccnc(Nc5ccc6c(c5)OCCO6)n4)cnn3n2)cc1 [GW818941]	0%
Cc1cc(N2CCC(NS(=O)(=O)c3ccc(F)cc3)CC2)nc(Nc2cccc(C#N)c2)n1.O=C(O)C(F)(F)F [GSK1653537]	25%
COc1ccc(Nc2nccc(N3CCC(NC(=O)Nc4ccc5c(c4)OCO5)C3)n2)cc1 (stereo not drawn) [GSK1379745]	11%
